Assay [1] has as its target Glutathione peroxidase 1 (Homo sapiens) (UniProt P07203). The assay can be described thus: Primary qHTS Assay for Inhibitors of Recombinant Selenoprotein Glutathione Peroxidase 1 (GPX1) (AID 1845191). Further: nearly all actives have a fitted effect of over 65% in size. Further: potency means the concentration at half of the fitted maximal effect. Put shortly: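 GPX1 10 nM, GR 100 nM, GSH 1 mM, NADPH 0.5 mM, CHP 0.5 mM (final). 30-min cpd preincubation, RT. Ex340/Em450 read t=0, t=15 min.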
Assay [2] concerns the target Phospholipid hydroperoxide glutathione peroxidase GPX4 (Homo sapiens) (UniProt P36969). The assay can be described thus: Primary qHTS Assay for Inhibitors of Recombinant Selenoprotein Glutathione Peroxidase 4 (GPX4) (AID 1845192). Further: nearly all actives have a fitted effect of over 65% in size. Further: potency means the concentration at half of the fitted maximal effect. In outline:
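qHTS, GR-coupled: GPX4 200 nM + cpd 30 min RT → GSH 1 mM, NADPH 0.5 mM, GR 100 nM → CHP 0.5 mM start; fluor 340/450 at t0 and t15 min; no-enzyme wells as control.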

The target of assay [3] is Luciferin 4-monooxygenase (Photinus pyralis) (UniProt P08659). The assay can be described thus: Primary firefly luciferase (FLuc) qHTS assay for identification of artifact compounds. (AID 1845220). Further: nearly all actives have a fitted effect of over 60% in size. Put shortly:
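Reaction readout was CCD-imaged luminescence, taken 5 min after adding 10 nM purified firefly enzyme to compound-treated wells holding 10 uM luciferin and ATP in pH 7.6 buffer.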

Assay [4] can be described thus: Primary fluorescence-based thiol-reactive (MSTI) qHTS assay for identification of artifact compounds. (AID 1845221).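 Further: series mostly up to about 54 µM; thiol-reactive compounds lower the probe fluorescence signal; nearly all actives have a fitted effect of over 65% in size.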 Put shortly:
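In PBS pH 7.4 with 2% DMSO, each compound met 4 uM MSTI for one hour at ambient temperature, shielded from light, before fluorescence detection.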

In assay [5] the test system is Nanoluciferase (engineered Oplophorus gracilirostris luciferase). The assay can be described thus: Primary Nanoluciferase (NLuc) qHTS assay for identification of artifact compounds. (AID 1845222).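 Further: NLuc secreted into diluted conditioned medium of S16 cells; series mostly up to about 54 µM.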 Put shortly: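 Concentration-response data were obtained by luminescence after 5 min with Nano-Glo substrate at 1:100. The enzyme was diluted S16 NLuc-expressing cell medium, preincubated with compound for 15 min at RT. Curves were fitted with a 4-parameter Hill model.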

Assay [6] is described as follows: Primary redox qHTS assay for identification of artifact compounds. (AID 1845223). Put shortly: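 Redox-cycling detection via DTT (250 uM final) oxidation coupled to Amplex Red (25 uM)/HRP (250 mU/mL) in HBSS. 15 min preincubation plus 30 min after DTT, room temperature. Ex/Em 525/598 nm; 4-parameter Hill fit against DMSO and 10 uM DA3003.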

The structures appear in SMILES notation. Results filed as inconclusive are left out. Calls of active or inactive are those of the source. The call rests on the fitted dose curve; in most records, active means well fitted curve in the direction sought with a large enough effect; inconclusive means small, poorly fitted or top-dose-only effect, or another doubt; inactive means no such curve, though single readings can be large; an effect the other way counts as inactive or inconclusive.

Sequence of Glutathione peroxidase 1 (Homo sapiens) (P07203 whole entry, looked up): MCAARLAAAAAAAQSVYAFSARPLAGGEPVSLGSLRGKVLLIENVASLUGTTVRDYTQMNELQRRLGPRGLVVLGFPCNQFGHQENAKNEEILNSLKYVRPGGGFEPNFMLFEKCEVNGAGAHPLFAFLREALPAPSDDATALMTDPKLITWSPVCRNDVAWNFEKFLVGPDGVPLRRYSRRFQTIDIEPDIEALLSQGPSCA
Sequence of Phospholipid hydroperoxide glutathione peroxidase GPX4 (Homo sapiens) (P36969 whole entry, looked up): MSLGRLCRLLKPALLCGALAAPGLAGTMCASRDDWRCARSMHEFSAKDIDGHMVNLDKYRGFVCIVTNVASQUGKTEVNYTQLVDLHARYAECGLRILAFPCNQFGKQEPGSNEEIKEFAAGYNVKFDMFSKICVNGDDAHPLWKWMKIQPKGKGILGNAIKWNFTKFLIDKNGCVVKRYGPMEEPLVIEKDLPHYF

Turning to `CS(=O)(=O)c1ccc(-n2nc(C(F)(F)F)cc2-c2ccc(F)cc2)cc1`, the Potency entry in assay [1], in assay [2], in assay [3] and in assay [5] was “inactive” throughout. In addition, the call in assay [4] and in assay [6] was inactive.

As for `CCNc1nc2c(ncn2[C@H]2C[C@H](O)[C@@H](CO)O2)c(=O)[nH]1`, the Potency entry in assay [1], in assay [2], in assay [3] and in assay [5] was “inactive” in each case. In addition, the result in assay [4] and in assay [6] was inactive.

Regarding `CC(C(=O)O)c1ccc2c(c1)[nH]c1ccc(Cl)cc12` (configuration not stated), the Potency entry in assay [1], in assay [2] and in assay [3] was “inactive” throughout. In addition, the result in assay [4] and in assay [6] was inactive.

In the case of `O=C(O)[C@H](CC(=O)N1C[C@H]2CCCC[C@H]2C1)Cc1ccccc1`, the Potency entry in assay [1], in assay [2], in assay [3] and in assay [5] was “inactive” each time. The molecule was classed as inactive in assay [4] and in assay [6].

For `CN1[C@@H]2CC[C@H]1CC(OC(c1ccccc1)c1ccccc1)C2` (some centres not stated), the Potency entry in assay [1], in assay [2], in assay [3] and in assay [5] was “inactive” each time. Further, the outcome in assay [4] and in assay [6] was inactive.

`COC(=O)C1=C(C)NC(C)=C(C(=O)OCC(C)=O)C1c1ccccc1[N+](=O)[O-]` (configuration not stated): the Potency entry in assay [2] is “inactive”.

For the molecule `Nc1ccn([C@H]2O[C@H](CO)[C@@H](O)C2(F)F)c(=O)n1`, in assay [2], the Potency result is “inactive”.

With `C[C@H](O)[C@H](O)[C@H]1CNc2nc(N)[nH]c(=O)c2N1`, the Potency in assay [1] is 18 µM (active); in assay [2] it was 20.2 µM (active). Also, the Potency result in assay [3] and in assay [5] was “inactive” each time. For the same molecule, the result in assay [4] and in assay [6] was inactive.

For the molecule `O=C1C(SCCO)=C(SCCO)C(=O)c2ccccc21`, the Potency result in assay [2] was “inactive”.

Regarding `COC(=O)[C@H]1[C@H]2C[C@@H]3c4[nH]c5cc(OC)ccc5c4CCN3C[C@H]2C[C@@H](OC(=O)/C=C/c2cc(OC)c(OC)c(OC)c2)[C@@H]1OC`, the Potency entry in assay [1], in assay [3] and in assay [5] was “inactive” throughout.

In the case of `CCN(CC)CCCCNc1ncc2cc(-c3c(Cl)cccc3Cl)c(NC(=O)NC(C)(C)C)nc2n1`, the Potency in assay [1] is 20.2 µM (active); in assay [2] it was 7.18 µM (active). In addition, the Potency entry in assay [3] and in assay [5] was “inactive” throughout. Moreover, the outcome in assay [4] and in assay [6] was inactive.
